Source: PubChem BioAssay (NCATS)
Records with an inconclusive call do not appear. Calls of active or inactive are those of the source. Calls follow the shape of the dose curve; as a rule, active = well fitted curve in the direction sought with a large enough effect; inconclusive = small, poorly fitted or top-dose-only effect, or another doubt; inactive = no such curve, though single readings can be large; an effect the other way counts as inactive or inconclusive.

Legend:
[1] = qHTS assay for measurement of the activity of small molecule inhibitors on Zika virus induced Caspase-3 activity in human iPSC derived neural progenitor cells (hNPCs) (AID 1224857); also: nearly all actives have a fitted effect of over 65% in size
Method in brief: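 After overnight (16–20 h) culture at 350 cells/well, hNPCs get compound, then ZIKV 2 FFU/cell one hour later. Six hours on, Caspase-Glo 3/7 is added and luminescence measured.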

[2] = qHTS assay for measurement of the activity of small molecule inhibitors on Zika virus induced Caspase-3 activity in human astrocytoma cells (AID 1224859)
Method in brief: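 Inhibition of Zika-induced caspase-3/7 activity: SNB-19 cells, 1 h compound pretreatment, ZIKV 2 FFU/cell for 6 h at 37 C, Caspase-Glo luminescence read-out.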

[3] = qHTS assay to identify small molecule inhibitors of chordoma cells - UCH-1 (AID 1259355); also: nearly all actives have a fitted effect of over 55% in size
Method in brief: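 A 48hr growth-inhibition format: each drug tested at 15 concentrations together with added auranofin, camptothecin, doxorubicin, rubitecan and topotecan, with cell viability quantified as CellTiter-Glo luminescence.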

[4] = qHTS assay to identify small molecule inhibitors of chordoma cells - UCH-2 (AID 1259356); also: series mostly up to about 46 µM
[5] = P-glycoprotein substrates identified in KB-8-5-11 adenocarcinoma cell line, qHTS therapeutic library screen (AID 1346987); settings: outcome: dose series up to 44.5 µM; also: series mostly up to about 44 µM; nearly all actives have a fitted effect of over 65% in size
Method in brief: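 Human cervical adenocarcinoma KB-8-5-11 cells, selected in colchicine to over-express P-gp and assayed without it, were exposed for 72 h to titrated compounds. An ATP-based luminescent viability signal gave AC50.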

[6] = NS1 protein of Zika virus - qHTS assay to identify small molecule inhibitors in human HEK 293 cells (AID 1347053); also: series mostly up to about 46 µM; nearly all actives have a fitted effect of over 55% in size
Method in brief: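 TR-FRET signal from two anti-ZIKV NS1 antibodies quantified NS1 in HEK 293 cells 24 h after MR766 infection at MOI = 0.5; compounds were added 1 h before virus. Uninfected cells and infected cells defined the NS1 normalization range.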

[7] = qHTS of pediatric cancer cell lines to identify multiple opportunities for drug repurposing: Primary screen for TC32 cells (AID 1347089); also: nearly all actives have a fitted effect of over 60% in size
Method in brief: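 qHTS, TC32, 48 h drug treatment, CellTiter-Glo luminescence as a proxy for metabolically active cells; primary top concentration 46 µM (MIPE 11-pt, NPC 8-pt); confirmatory 11-pt.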

[8] = qHTS of pediatric cancer cell lines to identify multiple opportunities for drug repurposing: Primary screen for DAOY cells (AID 1347090); also: series mostly up to about 46 µM; nearly all actives have a fitted effect of over 55% in size
Method in brief: (§1)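 Eight- or eleven-point concentration series, 48 h treatment at 37 degrees C in growth media; readout CellTiter-Glo luminescence. Potency and efficacy were taken from the concentration-response curves.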

[9] = qHTS of pediatric cancer cell lines to identify multiple opportunities for drug repurposing: Primary screen for SJ-GBM2 cells (AID 1347091)
Method in brief: as §1

[10] = qHTS of pediatric cancer cell lines to identify multiple opportunities for drug repurposing: Primary screen for A673 cells (AID 1347092); also: nearly all actives have a fitted effect of over 45% in size
Method in brief: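 Luminescence from CellTiter-Glo, taken after 15 min at room temperature, served as the proxy for metabolically active cells following 48 h treatment. Both potency and efficacy were taken from curves fitted to the titration data.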

[11] = qHTS of pediatric cancer cell lines to identify multiple opportunities for drug repurposing: Primary screen for SK-N-MC cells (AID 1347093); also: series mostly up to about 46 µM
Method in brief: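 Metabolically active cells were quantified by ATP-dependent luminescence (CellTiter-Glo, 15 min at room temperature) following 48 h treatment. Cells had been plated at 500-1,000 per well and settled for 5 h beforehand.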

[12] = qHTS of pediatric cancer cell lines to identify multiple opportunities for drug repurposing: Primary screen for BT-37 cells (AID 1347094); also: series mostly up to about 57 µM
Method in brief: (§2)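 Readout: CellTiter-Glo luminescence, 48 h treatment. Controls DMSO (neutral) and bortezomib 2.3 µM final (positive). Potency and efficacy taken from primary-screen concentration-response curves.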

[13] = qHTS of pediatric cancer cell lines to identify multiple opportunities for drug repurposing: Primary screen for NB-EBc1 cells (AID 1347095)
Method in brief: as §2

[14] = qHTS of pediatric cancer cell lines to identify multiple opportunities for drug repurposing: Primary screen for U-2 OS cells (AID 1347096); also: nearly all actives have a fitted effect of over 50% in size
Method in brief: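 Cells (500-1,000/well) in growth media were settled 5 h at 37 degrees C, then given compounds for 48 h. Viability was read as CellTiter-Glo luminescence. Primary runs used MIPE at 11 points (0.78 nM-46 µM) and NPC at 8 points (0.59 nM-46 µM); follow-ups used 11 points.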

[15] = qHTS of pediatric cancer cell lines to identify multiple opportunities for drug repurposing: Primary screen for Saos-2 cells (AID 1347097); also: nearly all actives have a fitted effect of over 40% in size
Method in brief: as §2

[16] = qHTS of pediatric cancer cell lines to identify multiple opportunities for drug repurposing: Primary screen for SK-N-SH cells (AID 1347098); also: nearly all actives have a fitted effect of over 65% in size
Method in brief: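 Cells (500-1,000/well) rested 5 h, then received compounds for 48 h; metabolically active cells were measured by CellTiter-Glo luminescence. Final concentrations spanned up to 46 µM (MIPE, 11-point) or 0.59 nM-46 µM (NPC, 8-point) in primary screens, 11-point in follow-ups.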

[17] = P-glycoprotein substrates identified in KB-3-1 adenocarcinoma cell line, qHTS therapeutic library screen (AID 1346986); settings: outcome: dose series up to 44.5 µM; also: nearly all actives have a fitted effect of over 60% in size
Method in brief: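 Using luminescence to quantify ATP, parental and P-gp-overexpressing KB cells were compared after 72 h compound titration. KB-8-5-11 was also run with the P-gp inhibitor tariquidar.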

Measured: Potency

CN1C(=O)CC(c2ccccc2)C1=O (configuration not stated)
inactive: [1] | [2] | [3] | [4] | [5] | [6] | [7] | [8] | [9] | [10] | [11] | [12] | [13] | [14] | [15] | [16]

COCC(=O)Nc1c(I)c(C(=O)NCC(O)CO)c(I)c(C(=O)N(C)CC(O)CO)c1I (configuration not stated)
inactive: [1] | [2] | [3] | [4] | [5] | [6] | [7] | [8] | [9] | [10] | [11] | [12] | [13] | [14] | [15] | [16]

O=C1c2ccccc2S(=O)(=O)N1CCCCN1CCN(c2ncccn2)CC1
inactive: [1] | [2] | [3] | [4] | [5] | [6] | [7] | [8] | [9] | [10] | [11] | [12] | [13] | [14] | [15] | [16]

O=C(O)CCCc1ccccc1
inactive: [1] | [2] | [3] | [4] | [17] | [5] | [6] | [7] | [8] | [9] | [10] | [11] | [12] | [13] | [14] | [15] | [16]

O=C(O)[C@@H]1[C@H]2C[C@H]3c4[nH]c5ccccc5c4CCN3C[C@@H]2CC[C@@H]1O
inactive: [1] | [2] | [3] | [4] | [5] | [6] | [7] | [8] | [9] | [10] | [11] | [12] | [13] | [14] | [15]

CN[C@@H]1[C@H](O)[C@H](NC)[C@H]2O[C@@]3(O)C(=O)C[C@@H](C)O[C@H]3O[C@@H]2[C@H]1O
inactive: [1] | [2] | [3] | [4] | [5] | [6] | [7] | [8] | [9] | [10] | [11] | [12] | [13] | [14] | [15]

O=C(O)/C=C/c1ccc(Cn2ccnc2)cc1
inactive: [1] | [2] | [3] | [4] | [5] | [6] | [7] | [8] | [9] | [10] | [11] | [12] | [13] | [14] | [15]

CCc1nnc(NS(=O)(=O)c2ccc(N)cc2)s1
inactive: [1] | [2] | [3] | [4] | [5] | [6] | [7] | [8] | [9] | [10] | [11] | [12] | [13] | [14] | [15] | [16]

CC(C)=CCC/C(C)=C/CO
inactive: [1] | [2] | [3] | [4] | [5] | [6] | [7] | [8] | [9] | [10] | [11] | [12] | [13] | [14] | [15] | [16]

Cc1cccc(C(=O)O)c1O
inactive: [1] | [2] | [3] | [4] | [5] | [6] | [7] | [8] | [9] | [10] | [11] | [12] | [13] | [14] | [15] | [16]

C[C@@H]1O[C@@H](OC[C@H]2O[C@@H](Oc3c(-c4ccc(O)c(O)c4)oc4cc(O)cc(O)c4c3=O)[C@H](O)[C@@H](O)[C@@H]2O)[C@H](O)[C@H](O)[C@H]1O
inactive: [1] | [2] | [3] | [4] | [5] | [6] | [7] | [8] | [9] | [10] | [11] | [12] | [13] | [14] | [15]

CC(=O)N[C@@H](CC(C)C)C(=O)O
inactive: [1] | [2] | [3] | [4] | [5] | [6] | [7] | [8] | [9] | [10] | [11] | [12] | [13] | [14] | [15] | [16]

CCOc1cc(NC(C)=O)ccc1C(=O)OC
inactive: [1] | [2] | [3] | [4] | [5] | [6] | [7] | [8] | [9] | [10] | [11] | [12] | [13] | [14] | [15] | [16]

O=C(O)CCC(=O)O
inactive: [1] | [2] | [3] | [4] | [5] | [6] | [7] | [8] | [9] | [10] | [11] | [12] | [13] | [14] | [15]

CC1CCN(CCCC(=O)c2ccc(F)cc2)CC1
inactive: [1] | [2] | [3] | [4] | [5] | [6] | [7] | [8] | [9] | [10] | [11] | [12] | [13] | [14] | [15] | [16]

Cc1cc(-n2nc3ccc(Cl)cc3n2)c(O)c(C(C)(C)C)c1
inactive: [1] | [2] | [3] | [4] | [5] | [6] | [7] | [8] | [9] | [10] | [11] | [12] | [13] | [14] | [15]

C/C=C/C(=O)N(CC)c1ccccc1C
inactive: [1] | [2] | [3] | [4] | [5] | [6] | [7] | [8] | [9] | [10] | [11] | [12] | [13] | [14] | [15] | [16]
